MEP2 TOR yeast – modulators of TOR pathway MEP2-GFP in S. cerevisiae; 330,000 compounds, 0.51% hits; S. cerevisiae MEP2-GFP strain, flow cytometry GFP, 3 h; 100% = DMSO control level; GFP response vs DMSO, % at 10 µM;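 active = GFP response versus DMSO above a set limit, roughly screen mean plus 3 SD, cut at about 180% in these data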;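 note: median GFP fluorescence of the barcode-gated MEP2-GFP cells per well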
LAP4-GFP MLPCN – yeast TOR pathway LAP4-GFP modulation; 320,000 compounds, 0.34% hits; GFP response vs DMSO, % at 10 µM; S. cerevisiae LAP4-GFP multiplex, flow cytometry GFP, 3 h; median GFP as percent of DMSO wells;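 active = GFP response vs DMSO above a set limit, about the screen mean plus 3 SD, cut at about 150% in these data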
RPL19A-GFP yeast – alters RPL19A-GFP fluorescence in TOR pathway yeast screen | S. cerevisiae RPL19A-GFP strain, flow cytometry, 3 h; hits give low values | percent response vs DMSO, % at 10 µM | 330,000 compounds, 0.3% hits;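 active = percent response vs DMSO below 50%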;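 note: median channel GFP fluorescence of the barcoded RPL19A-GFP strain; ratio of sample median GFP to plate DMSO average so 100% = DMSO; lower means less RPL19A-GFP as with rapamycin TOR inhibition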
CIT2-GFP yeast – yeast TOR pathway CIT2-GFP modulation; AID 2029; GFP response vs DMSO, % at 10 µM; S. cerevisiae CIT2-GFP strain, flow cytometry, 3 h; 100 means same as DMSO wells; 320,000 compounds, 0.065% hits;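 active = GFP response relative to DMSO above a set limit, near the screen mean plus 3 SD, cut at about 150% in these data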;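 note: ratio of well median GFP fluorescence to mean of DMSO wells on the plate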
AGP1 TOR yeast – yeast TOR pathway AGP1-GFP modulation; S. cerevisiae AGP1-GFP multiplex flow cytometry, 3 h; GFP as percent of DMSO wells; GFP response vs DMSO, % at 10 µM; 320,000 compounds, 0.02% hits; AID 2066;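 active = GFP response relative to DMSO above a set limit, near screen average plus 3 SD, cut at about 150% in these data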;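 note: median GFP channel fluorescence of the gated AGP1 strain per well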
LAP4 cherry2 – yeast LAP4-GFP modulation, second cherry pick. shares compounds with LAP4-GFP MLPCN. S. cerevisiae LAP4-GFP strain, flow cytometry GFP, 3 h. GFP response vs DMSO, % at 10 µM. 590 compounds, 20% hits;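 active = GFP signal as percent of the solvent control above about 150%, meaning raised reporter expression, limit read from the data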;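 note: ratio of well median GFP fluorescence to plate DMSO mean so 100% = DMSO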
MEP2-GFP pick2 – reconfirmed MEP2-GFP TOR pathway modulator in yeast. GFP response vs DMSO, % at 10 µM. S. cerevisiae MEP2-GFP strain, flow cytometry GFP, 3 h. shares compounds with LAP4-GFP MLPCN. 590 compounds, 10% hits. AID 2622;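 active = GFP signal above 150% of the solvent control wells, that is a rise of more than half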;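 note: median channel GFP fluorescence of all gated yeast cells per well; ratio of median GFP to plate DMSO average so 100% = DMSO level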
RPL19A-GFP pick2 – second confirmation of modulators of TOR reporter RPL19A-GFP in yeast. GFP response vs DMSO, % at 10 µM. S. cerevisiae RPL19A-GFP strain, flow cytometry GFP, 3 h; hits give low values; 100% means same as DMSO wells. shares compounds with LAP4-GFP MLPCN. 590 compounds, 3% hits;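 active = under 65% GFP response relative to DMSO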;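 note: median GFP channel fluorescence per well over the all cells gate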
CIT2-GFP pick2 – reconfirmed modulator of CIT2-GFP TOR reporter in yeast. S. cerevisiae CIT2-GFP strain, flow cytometry GFP, 3 h; DMSO control wells read 100%. GFP response vs DMSO, % at 10 µM. shares compounds with LAP4-GFP MLPCN. AID 2624. 590 compounds, 8% hits;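 active = GFP response vs DMSO above about 150%, limit read from the data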;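 note: median green fluorescence per well over all gated yeast cells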
AGP1-GFP pick2 – second confirmation of modulators of TOR reporter AGP1-GFP in yeast. shares compounds with LAP4-GFP MLPCN. S. cerevisiae AGP1-GFP strain, flow cytometry GFP, 3 h. percent response vs DMSO, % at 10 µM. 590 tested, under 10 active;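 active = over 150 percent of DMSO response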;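 note: median GFP channel fluorescence over all cells without mother daughter split; sample median GFP divided by mean DMSO control so 100% equals DMSO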
s288c autofluor – counter-screen for compound autofluorescence in yeast s288c cells | fluorescence change (kMESF span) at 33 µM | 610 tested, under 10 active | shares compounds with LAP4-GFP MLPCN | S. cerevisiae s288c, 520 nm autofluorescence, flow cytometry, 3 h; hits give high values; zero means same as solvent-only cells;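 active = fluorescence span over the dose series, or activity score, above about 33, limit read from the data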
TORC1 bypass – stops wildtype yeast growth while TORC1 bypass cells still grow | shares compounds with LAP4-GFP MLPCN | S. cerevisiae BY4741 spot growth rating, 48-72 h; hits give low values | growth rating (0-3) at 30 µM | 120 tested, under 10 active;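 active = growth rating at most 1 for wild type yeast while the TORC1 bypass strain still grows fully, rated 3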
* = called active by the depositor; . = no result given. The list is not random: actives were taken first. Their share in the collection is about 0.93%.

SMILES	MEP2 TOR yeast	LAP4-GFP MLPCN	RPL19A-GFP yeast	CIT2-GFP yeast	AGP1 TOR yeast	LAP4 cherry2	MEP2-GFP pick2	RPL19A-GFP pick2	CIT2-GFP pick2	AGP1-GFP pick2	s288c autofluor	others
Cc1cccc(C(=O)NNC(=S)NC(=O)c2ccccc2)c1	100	155*	109	105	111	.	.	.	.	.	0.9
OCc1ccnc2oc3ccccc3c12	101	106	97	91	103	.	.	.	.	.	.
O=[N+]([O-])c1ccc(Sc2nc3ccccc3o2)c([N+](=O)[O-])c1	98	165*	102	107	98	.	.	.	.	.	0.51
O=C(Oc1oc(-c2ccco2)nc1C=Nc1ccccc1)c1ccco1	90	203*	98	71	79	.	.	.	.	.	0.3
Cc1ccc(OCC(=O)NNC(=O)c2ccc3c(=O)n4c(nc3c2)CCC4)cc1	108	100	102	99	108	.	.	.	.	.	.
Cc1cc(=O)oc2cc(Oc3ccc([N+](=O)[O-])cc3C(F)(F)F)ccc12	102	99	96	94	96	105	105	98	99	103	0.11
COc1cccc2sc(Nc3nc(-c4ccccn4)cs3)nc12	100	169*	66	73	87	.	.	.	.	.	0.81
CCCCC1OC23CCCCC2C(C#N)(C#N)C1(C#N)C(=N)O3 (centres undefined)	119	112	111	107	109	.	.	.	.	.	.
NC(=S)N/N=C/c1coc2ccc(Cl)cc2c1=O	91	107	89	64	81	.	.	.	.	.	.
Cc1cc(C)nc(Nc2n[nH]c(COc3ccccc3)n2)n1	167	88	62	101	25	101	107	99	104	96	.
CCn1c(SCC(=O)Nc2nnc(C)s2)nnc1C(C)NC(=O)c1ccccc1 (centres undefined)	102	86	100	103	101	.	.	.	.	.	.
O=C(Nc1cccc(-c2csc(Nc3ccccc3)n2)c1)c1ccccc1	98	153*	98	90	82	109	103	97	92	93	0.1
Cn1cccc1C(=O)C(=O)Nc1ccc(Cl)cc1	90	103	90	79	88	.	.	.	.	.	.
CC(=O)N1c2ccc(S(=O)(=O)N3CCC(C(=O)N4CCN(c5cccc(C(F)(F)F)c5)CC4)CC3)cc2CC1C (centres undefined)	102	95	99	103	100	.	.	.	.	.	.
CC(C)(C=O)C1=CC(=O)c2ccccc2C1=O	113	193*	87	90	96	143	118	102	146	105	.
NC(=O)c1ccccc1OCC(=O)NS(=O)(=O)c1ccc(Cl)cc1	97	96	97	86	99	.	.	.	.	.	.
CN1CC(c2ccccc2)Oc2ccccc2C1=S (centres undefined)	103	120	106	105	118	.	.	.	.	.	.
Cc1ccc(C(=O)N2CCN(CCNC(=O)C(=O)NC(C)C)CC2)cc1	101	98	97	103	97	.	.	.	.	.	.
